ALR H2O2 inh: human ALR oxidase inhibition via reduced H2O2; AID 485317; P55789; purified ALR, DTT oxidation, H2O2 HRP-luminol luminescence; inhibition, % (concentration not given with the values); 290,000 tested, 3.8% active;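 active = mean replicate inhibition above about 79%, with every replicate also reaching it, limit read from the data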
CHT allo act: human CHT allosteric activation | Q9GZV3 | CHT-expressing cells, membrane potential dye, choline EC20; active compounds read high; LV-AA mutant CHT in HEK293 cells | B-score at 10 µM | 310,000 tested, 0.49% active | AID 488977;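 active = initial fluorescence not abnormally high and integrated response B-score, plate-corrected, over 3 SD above library mean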
AI-2 QS mod: modulators of Vibrio harveyi AI-2 quorum sensing system | Vibrio harveyi JMH597 AI-2 luminescence/OD600 ratio, 9 h; active compounds read low; strain lacks LuxN and CqsS sensors; 0 = neutral-control median | activity change, % at 7.5 µM | 300,000 tested, 0.4% active; in the data active = activity change below about -75%, passing the limit was not always enough;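 note: luminescence divided by OD600 gain over 9 h not by final OD600 alone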
PREPL inhibitor: human PREPL enzyme inhibition | recombinant PREPL, fluorescence polarization activity-based probe | inhibition, % at 5.96 µM | 320,000 tested, 0.68% active | AID 2751; in the data active = inhibition above about 43%;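 note: 0% = enzyme with DMSO and 100% = wells lacking enzyme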
CHT inh: human CHT choline transport inhibition | Q9GZV3 | CHT-expressing cells, membrane potential dye, choline response; active compounds read low | B-score at 10 µM | 310,000 tested, 0.86% active;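 active = B-score over 3 SD under the library average, and starting fluorescence ratio not unusually high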;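 note: choline stimulus applied at its EC90 after an EC20 pre-addition; B-score computed on integrated fluorescence ratio after choline addition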
CHT inh conf: confirmation of human choline transporter CHT inhibitors; shares compounds with CHT inh; CHT-expressing cells, choline membrane potential dye; LV-to-AA substituted CHT, HEK293 cells; CHT activity remaining % of control (active compounds read low), % at 10 µM; 2,400 tested, 70% active;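 active = choline transporter activity left, mean of duplicates at 10 µM, below buffer-only control mean minus 3 SD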;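 note: depolarization triggered by choline at its EC90 following an EC20 pre-addition; 0% = hemicholinium-3 full block and 100% = buffer-only control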
HEK293 MPD ctr: CHT inhibitor counter-screen hit in parental HEK293 cells. membrane potential ratio readout (active if shifted either direction beyond buffer ±3SD; no single direction) at 10 µM. shares compounds with CHT inh. 2,400 tested, 4% active. membrane potential dye, choline response; active = decrease or increase beyond buffer ±3SD. AID 493222;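 note: parental cells lack the transporter so any hit is non-specific; ratio is peak minus trough fluorescence over baseline after EC90 choline challenge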
Active calls of the source: *; i = inactive; x = no result shown. Most compounds without a hit are left out; they make up all but 5% or so of the library.

SMILES	ALR H2O2 inh	CHT allo act	AI-2 QS mod	PREPL inhibitor	CHT inh	CHT inh conf	HEK293 MPD ctr
O=C(NCCNC(=O)c1cnccn1)c1ccc(Cl)c(Cl)c1	-12.5	i	21.7	5.9	i	x	x
O=C(COC(=O)/C=C/c1cccs1)Nc1nc(-c2ccccc2)cs1	-8.5	i	13.0	-8.0	i	x	x
CC(C)(C)NC(=O)C1CCN(S(=O)(=O)c2cccc(C(F)(F)F)c2)CC1	-1.1	i	12.5	16.5	i	x	x
O=C(CSCc1nc2ccccc2[nH]1)N1CCN(c2ccc(F)cc2)CC1	63.0	i	10.3	-23.6	-5.01*	i	i
COc1ccc(-n2cnc3cc(NS(=O)(=O)c4ccccc4)ccc32)cc1	x	i	-0.6	-22.4	i	x	x
CC(C)c1ccc2c(c1)C1(NN=C(c3ccccc3)S1)C(=O)N2 (stereo unspecified)	-6.1	i	-90.7*	5.8	-6.56*	56.1%*	i
CC1(C)CC[C@]2(CO)CC[C@]3(C)C(=CCC4[C@@]5(C)CC[C@H](O)[C@@](C)(CO)C5CC[C@]43C)[C@@H]2C1 (stereo partly specified)	-0.8	x	x	11.7	x	x	x
Oc1c(Br)cc(Br)c(/C=N/n2c(-c3ccccc3)n[nH]c2=S)c1Br	85.0*	i	43.0	-8.4	-6.83*	48.3%*	i
CCOC(=O)C1=C(COC(=O)[C@H](C)NS(=O)(=O)c2ccc(NC(C)=O)cc2)NC(=O)NC1C (stereo partly specified)	x	x	x	5.5	x	x	x
CCc1cc([N+](=O)[O-])cc(CC)c1N	x	i	-10.7	6.5	-5.89*	39.7%*	i
COc1ccnc(N2CCN(c3ccccc3)CC2)c1C#N	98.8*	i	18.1	16.9	-8.33*	i	i
COc1ccc(S(=O)(=O)N2CCC(O)(c3cccnc3)CC2)cc1OC	-0.8	i	25.8	4.6	i	x	x
Cc1cc2nc(/C=C/c3cccnc3)[nH]c2cc1C	-14.2	i	1.6	x	i	x	x
Cc1cccc(C(=O)Nc2sc(-c3ccccc3)cc2C(=O)O)c1	-15.7	i	25.7	15.4	-6.33*	52.8%*	i
CC(=O)OC1CC2(C)C(=O)CCC2C2CCc3cc(O)ccc3C12 (stereo unspecified)	13.7	i	9.4	16.5	-8.13*	28.4%*	i
O=c1c2c(O)cc(O)cc2oc2c(O)ccc(O[C@H]3O[C@@H](CO)[C@H](O)[C@@H](O)[C@@H]3O)c12	20.1	x	x	2.2	x	x	x
O=C(C1=C[C@H](c2csc3ccccc23)C[C@H](OCc2ccc(CO)cc2)O1)N1CCCCCCC1	-10.1	i	24.4	16.8	i	x	x
CC(O)(CC(=O)O)CC(=O)O	-10.1	i	1.5	4.1	i	x	x
N=c1n(CCN2CCCCC2)c2ccccc2n1CC(=O)c1ccc(Cl)c(Cl)c1	-1.2	i	-2.0	43.2*	-5.42*	i	i
O=C(COc1ccccc1)N1CCN(c2nnc(-c3ccccc3)c3ccccc23)CC1	-61.0	i	13.2	23.7	-5.21*	i	i
COc1cc(C(=O)Nc2scc(-c3ccc(C)cc3)c2C(=O)O)cc(OC)c1OC	7.2	i	32.0	7.1	-6.56*	56.4%*	i
CC1CCCCN1CCCNC(=O)C1CCCN(c2ncnc3c2nc2n3CCCCC2)C1 (stereo unspecified)	2.9	i	23.6	0.2	i	x	x
O=C(/C=C/c1ccc(Cl)cc1)OCC(=O)c1ccc[nH]1	x	x	x	0.8	x	x	x
CCOC(=O)Nc1ccc2c(c1)N(C(=O)CCN(CC)CC)c1ccccc1S2=O (stereo unspecified)	12.5	i	8.7	4.8	i	x	x
CC1CCCCC1NC(=O)c1ccc(S(=O)(=O)N2CCCC2)cc1 (stereo unspecified)	-3.9	i	10.2	-1.9	-5.36*	7.2%*	i
CCN1CCN(S(=O)(=O)c2ccc(Cl)c(C(=O)NCc3ccco3)c2)CC1	-5.9	i	8.8	7.7	i	x	x
O=C(COc1ccccc1Br)c1ccc(O)cc1O	13.5	i	4.4	-8.6	-5.74*	53.5%*	i
